# This is a sample that favours compounds with a hit; in the whole collection about 3.8% have one here.
# HT1080NT lethal: kills 2HG-producing HT-1080-NT fibrosarcoma cells. 360,000 compounds, 1.6% hits. AID 686970. Potency, µM (series often up to 46.1 µM), inactives show top-dose activity, negative = less viability, most hits filed as cytotoxic. HT-1080-NT fibrosarcoma viability, CellTiter-Glo ATP luminescence, 48 h;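 note: NT is the 2HG producing partner of a matched IDH1 knockdown line; 0% = DMSO-treated cells and -100% = media-only wells without cells; nearly all actives have a fitted effect of over 55% in size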
#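 Compounds were tested in concentration-response format on HT-1080-NT cells for 48 hours at 37 degrees C. Cell viability came from CellTiter-Glo luminescence; curves were classified by r2, response magnitude and activity.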
# HepG2 tox-1: counter-screen for TGF-b inhibitors: cytotoxicity in HepG2 cells. HepG2 CAGA-GFP viability, ATP luminescence, 18 h. Potency, µM (doses to about 46.1 µM), for the others: top-dose activity change, negative = cytotoxicity, usual class: cytotoxic. 410,000 compounds, 0.76% hits
#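 CellTiter-Glo luminescence gave cytotoxicity after 18 hours at 37 degrees C. The cells were HepG2 CAGA-GFP in 1% FBS DMEM, stimulated with 500 pg/mL TGF-beta after compound addition. %Activity was normalised to no-cell wells (complete cell-killing) and DMSO (no toxicity), and curves were fitted and classified.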
# ATXN2 expr inh: ATXN2 expression inhibition; HEK-293 ATXN2-luciferase reporter, luminescence, 24 h; Potency, µM (series often up to 57 µM), for inactives: at the highest dose activity change, negative = inhibition, actives largely listed as inhibitors; 360,000 compounds, 0.72% hits; AID 1745845; note: % is set by controls: 0 for no effect and ±100 for the full control effect; nearly all actives have a fitted effect of over 55% in size
#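 qHTS (up to 57 uM final) was run with 24 h compound exposure of reporter cells at 37 °C. Each well was multiplexed: SteadyGlo luminescence measured ATXN2-luciferase expression after a fluorogenic Gly-Phe-AFC viability readout (25 uM final).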
# S2 tox: cell viability loss in ATXN counter-screen; AID 651635; Potency, µM (series often up to 56.7 µM), most hits filed as cytotoxic; S2 cells (HEK-293 line with an ATXN2-luciferase reporter) viability, CellTiter-Fluor protease fluorescence, 24 h; 400,000 compounds, 0.49% hits; note: nearly all actives have a fitted effect of over 40% in size
# HT1080 IDH1KD tx: kills HT-1080 cells with IDH1 knockdown; HT-1080 IDH1 knockdown viability, ATP luminescence, 48 h; Potency, µM (doses to about 46.1 µM), inactives show at the top dose activity, negative = toxicity, most hits filed as cytotoxic; 360,000 compounds, 2% hits;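 note: 0% = DMSO wells and -100% = cell-free medium wells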
#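 Using the IDH1-knockdown HT-1080 line run in the same batch and compound series as the NT line, viability after 48 h at 37 °C was determined by CellTiter-Glo luminescence and expressed as % activity.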
# TGFb inhibitor: inhibitors of TGF-b signaling; HepG2 CAGA-GFP TGF-b/SMAD3 reporter, GFP fluorescence, 18 h; TGF-beta stimulated, 500 pg/mL final; 410,000 compounds, 1.2% hits; Potency, µM (series often up to 46.1 µM), without a hit: at the top dose activity, negative = inhibition, usual class: inhibitors; AID 588855; note: % is set by controls: 0 for no effect and ±100 for the full control effect; nearly all actives have a fitted effect of over 65% in size
#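 HEPG2 CAGA-GFP, 1000 cells/well; 2 h settle, 37 C; cpd via pin tool; TGF-b 500 pg/mL final; 18 h, 37 C; GFP imaging ex488/em500-530; %Activity normalised to -TGF-b and +DMSO controls; CRC fit, curve class.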
# TGFb CAGA inh: confirmation of TGF-b signaling inhibitors in HepG2 reporter cells. HepG2 CAGA-GFP TGF-b reporter, GFP fluorescence, 18 h; cells stimulated with TGF-beta, 500 pg/mL. Potency, µM (doses to about 46.1 µM), without a hit: top-dose activity, negative = inhibition, actives largely listed as inhibitors. AID 720534. 1,600 compounds, 63% hits. shares compounds with TGFb inhibitor; note: % is set by controls: 0 for no effect and ±100 for the full control effect; nearly all actives have a fitted effect of over 65% in size
# HepG2 tox-2: HepG2 cytotoxicity, TGF-b inhibitor counterscreen. Potency, µM (titrated, usually from 46.1 µM), inactives show at the highest dose activity, negative = cytotoxicity, most hits filed as inhibitors. 1,600 compounds, 27% hits. AID 720535. HepG2 CAGA-GFP viability, ATP luminescence, 18 h; cells stimulated with TGF-beta, 500 pg/mL. shares compounds with TGFb inhibitor; note: % is set by controls: 0 for no effect and ±100 for the full control effect; nearly all actives have a fitted effect of over 70% in size
# CCL64 TGFb inh: TGF-b inhibition, CCL64 orthogonal assay; shares compounds with TGFb inhibitor; CCL64 CAGA-GFP reporter, TGF-b stimulated, GFP fluorescence, 18 h; Potency, µM (doses to about 46.1 µM), inactives show at the top dose activity, negative = inhibition, actives largely listed as inhibitors; 1,600 compounds, 41% hits; note: nearly all actives have a fitted effect of over 65% in size
# COP TGFb inh: blocks TGF-b signaling in HepG2 COP reporter. Potency, µM (top dose mostly 46.1 µM), for inactives: at the highest dose activity, negative = inhibition, hits mostly inhibitors. shares compounds with TGFb inhibitor. AID 720537. HepG2 COP-GFP TGF-b reporter, GFP fluorescence, 18 h; cells stimulated by added recombinant TGF-beta. 1,600 compounds, 3% hits; note: nearly all actives have a fitted effect of over 70% in size
# Active calls of the source: *; i = inactive; ? = inconclusive; / = not tested or not shown; ! = repeats disagree; [ ] = another dose, or the depositor's remark. Calls come from the whole dose curve; as a rule, active = well fitted curve in the direction sought with a large enough effect; inconclusive = small, poorly fitted or top-dose-only effect, or another doubt; inactive = no such curve, though single readings can be large; an effect the other way counts as inactive or inconclusive. Potency is the fitted concentration of half-maximal effect.
SMILES,HT1080NT lethal,HepG2 tox-1,ATXN2 expr inh,S2 tox,HT1080 IDH1KD tx,TGFb inhibitor,TGFb CAGA inh,HepG2 tox-2,CCL64 TGFb inh,COP TGFb inh
COc1ccc(-n2c(C)cc(C(=O)CN3C(=O)c4ccccc4C3=O)c2C)cc1,-21%,21%,8%,i,-2%,28%,/,/,/,/
Cc1ccc(C)c(NS(=O)(=O)c2cc(C(=O)NCCC3=CCCCC3)ccc2C)c1,?,-15%,?,?,?,20µM*,?,?,?,37%
COCCN(Cc1cc2cc3c(cc2nc1Cl)OCO3)C(=O)c1ccc(C)cc1,-14%,-24%,/,i,-12%,?,?,-13%,7%,10%
CCC(Nc1ccc(-c2nc(-c3ccco3)no2)cc1[N+](=O)[O-])c1ccccc1 (stereo not given),/,-6%,35%,i,/,-1%,/,/,/,/
CCN(CC)C(=O)[C@H]1C[C@H](CC(=O)NCc2cccc(C(F)(F)F)c2)C(=O)N2CCc3c([nH]c4cc(-c5ccco5)ccc34)[C@]12C,?,-38%,?,?,?,10µM*,9.2µM*,16µM*,12µM*,35%
Cc1[nH]n(-c2ccc([N+](=O)[O-])cc2)c(=O)c1C=NCCN1CCN(C(=O)c2ccc(F)cc2)CC1,2%,-2%,4%,i,3%,22%,/,/,/,/
Cc1c(C(=O)N2CCN(C(C)C)CC2)sc2ncnc(NCc3ccco3)c12,/,/,/,i,/,/,/,/,/,/
Cn1cnnc1Sc1ccc(/C=C/C(=O)c2ccc(O)cc2)cc1[N+](=O)[O-],18µM*,-3%,/,7.1µM*,18µM*,?,2.6µM*,9.2µM*,23µM*,?
COc1ccc(C(=O)Oc2cccc3cccnc23)cc1[N+](=O)[O-],10%,5.6µM*,-20%,?,16µM*,6.3µM*,3%,0%,16%,5%
NC(=O)[C@H]1CC2(CC(c3cccc(NC(=O)COc4ccc(Cl)cc4)c3)=NO2)CN1C(=O)c1ccc(Cl)cc1 (stereo not given in full),?,-4%,?,?,?,18µM*,18µM*,-29%,18µM*,22%
CC(C)(C)c1ccc(C(=O)C[n+]2ccccc2Cl)cc1,/,-1%,/,/,/,-10%,/,/,/,/
O=C(Nc1ccc(F)cc1)N1CCN(c2ccc3nnc(-c4ccc(F)cc4)n3n2)CC1,?,13%,?,?,?,-6%,/,/,/,/
O=C(OCc1ccccc1)N(CCCCN(CCCNCc1ccccc1)C(=O)OCc1ccccc1)CCCNCc1ccccc1,?,5.6µM*,?,?,?,5µM*,13µM*,8.2µM*,?,?
Cc1c(Cl)cccc1NC(=O)CC(c1cccs1)N1Cc2ccccc2C1=O (stereo not given),/,-17%,-30%,i,/,?,/,/,/,/
O=C(c1ccc(Cl)c(Cl)c1)N1CCC(=O)N(C(COCc2ccc(Cl)cc2)Cc2ccccc2)CC1 (stereo not given),-16%,-28%,?,?,?,10µM*,21µM*,?,?,18%
COC(=O)C1=C(C)NC2=C(C(=O)c3ccccc32)C1c1cccc(OC)c1 (stereo not given),13%,-1%,/,i,-1%,3%,/,/,/,/
CCOc1cccc2sc(N(Cc3cccnc3)C(=O)C3CCCCC3)nc12,/,-21%,/,/,/,?,/,/,/,/
CCCNC(=O)c1cn(CC)c2cc(N3CCN(C(=O)c4ccco4)CC3)c(F)cc2c1=O,1%,-18%,/,i,0%,-2%,/,/,/,/
CCN(CC)CCCOc1cc2nc(N3CCCN(C)CC3)nc(NC3CCN(C)CC3)c2cc1OC,/,-26%,/,/,/,?,/,/,/,/
COc1ccccc1-c1nc(-c2ccccn2)no1,21µM*,-100%,?,i,23µM*,6%,/,/,/,/
Cc1ccc(O)c(CNc2nc3ccccc3n2C(C)C)c1,-10%,-37%,-7%,i,-4%,?,/,/,/,/
O=C(NCc1cccnc1)/C(=C\c1ccc(-c2ccc(Br)cc2)o1)S(=O)(=O)c1ccccc1,9.2µM*,-98%,7.1µM*,14µM*,5.8µM*,10µM*,5.8µM*,3.3µM*,5.2µM*,?
CCCCNc1c(-c2ccc(OC)c(SC(C)CC)c2)nc2ccc(Cl)cn12 (stereo not given),7%,-6%,-20%,?,-5%,10µM*,?,-19%,?,-5%
CC(C)n1c(-c2ccc(N(C)C)cc2)nc2ccccc21,-21%,-53%,52%,?,10%[9.24 µM],?,/,/,/,/

# Screening results (PubChem)
